This test concerns the target MAP kinase-activated protein kinase 3 (Homo sapiens) (UniProt Q16644). Conditions: at 1 µM.
Sequence of MAP kinase-activated protein kinase 3 (Homo sapiens) (Q16644 whole entry, looked up): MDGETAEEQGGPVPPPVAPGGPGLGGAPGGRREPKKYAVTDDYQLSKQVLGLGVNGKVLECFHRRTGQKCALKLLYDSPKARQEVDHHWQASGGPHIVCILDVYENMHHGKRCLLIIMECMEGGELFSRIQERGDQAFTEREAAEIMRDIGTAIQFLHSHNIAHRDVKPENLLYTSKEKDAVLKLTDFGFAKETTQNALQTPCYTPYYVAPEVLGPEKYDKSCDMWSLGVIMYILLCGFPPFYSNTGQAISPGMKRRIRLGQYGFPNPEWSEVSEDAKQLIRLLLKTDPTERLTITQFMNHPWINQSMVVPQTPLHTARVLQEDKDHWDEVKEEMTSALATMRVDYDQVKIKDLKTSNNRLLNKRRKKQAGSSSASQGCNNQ
Take `COc1cc2nccc(Oc3ccc(NC(=S)NC(=O)c4ccccc4C)cc3)c2cc1OC`: the residual activity was 101%. In the case of `Nc1nccc(-c2c(-c3ccc(F)cc3)ncn2C2CCNCC2)n1`, the residual activity was 123%.

With `O=c1cc(N2CCOCC2)oc2c1ccc1ccccc12`, the residual activity came out at 127%.

`Cn1cc(/C=C2\C(=O)Nc3ccc(S(N)(=O)=O)cc32)c2ccccc21`: the residual activity was found to be 117%. On to `O=C1NC(=O)/C(=C\c2ccc3nccnc3c2)S1`, for which the residual activity worked out at 97%. On to `NCCNc1ncc(C(N)=O)c(Nc2cccc(C(F)(F)F)c2)n1`, for which the residual activity worked out at 106%.

As for `Nc1ncnc2c1c(-c1ccc(Oc3ccccc3)cc1)cn2C1CCCC1`, the residual activity worked out at 114%. For the compound `CC(C)n1cnc2/c(=N/c3cccc(Cl)c3)nc(NCCO)[nH]c21`, the residual activity is 116%. The same measure for `Nc1nc(Nc2ccc(S(N)(=O)=O)cc2)nn1C(=S)Nc1c(F)cccc1F`: 97%; for `CN(C)S(=O)(=O)c1ccc2c(c1)/C(=C/c1cc3c([nH]1)CCCC3)C(=O)N2`: 94%; for `O=[N+]([O-])c1ccc(-c2nc(-c3ccc(F)cc3)c(-c3ccncc3)[nH]2)cc1`: 105%. `CO[C@H]1C[C@@H]2CC[C@@H](C)[C@@](O)(O2)C(=O)C(=O)N2CCCC[C@H]2C(=O)O[C@H]([C@H](C)C[C@@H]2CC[C@@H](O)[C@H](OC)C2)CC(=O)[C@H](C)/C=C(\C)[C@@H](O)[C@@H](OC)C(=O)[C@H](C)C[C@H](C)/C=C/C=C/C=C/1C`: the residual activity was found to be 103%. As for `N#C/C(=C1/Nc2ccccc2S1)c1ccnc(NCCc2cccnc2)n1`, the residual activity turned out to be 99%. For `O=C1NC(=O)c2cc(Nc3ccc(F)cc3)c(Nc3ccc(F)cc3)cc21` the value was 90%.

On to `CC(=O)c1ccc(N2CCOCC2)cc1O`, for which the residual activity is 131%.
